# Screen size: about 410,000 compounds; about 6,400 (1.6%) were called active. Inconclusive results (about 20%) are left out. The entries come from a sample that favours actives as a whole. A number with no mark means an inactive call. The call rests on the fitted dose curve; in most records, active means well fitted inhibition curve with a large enough effect; inconclusive means small, poorly fitted or top-dose-only effect; inactive means no such curve, though single readings can be large or run the other way.
# Molecular target: Glucagon-like peptide 1 receptor (Homo sapiens) (UniProt P43220)
# Sequence (P43220 whole entry, looked up): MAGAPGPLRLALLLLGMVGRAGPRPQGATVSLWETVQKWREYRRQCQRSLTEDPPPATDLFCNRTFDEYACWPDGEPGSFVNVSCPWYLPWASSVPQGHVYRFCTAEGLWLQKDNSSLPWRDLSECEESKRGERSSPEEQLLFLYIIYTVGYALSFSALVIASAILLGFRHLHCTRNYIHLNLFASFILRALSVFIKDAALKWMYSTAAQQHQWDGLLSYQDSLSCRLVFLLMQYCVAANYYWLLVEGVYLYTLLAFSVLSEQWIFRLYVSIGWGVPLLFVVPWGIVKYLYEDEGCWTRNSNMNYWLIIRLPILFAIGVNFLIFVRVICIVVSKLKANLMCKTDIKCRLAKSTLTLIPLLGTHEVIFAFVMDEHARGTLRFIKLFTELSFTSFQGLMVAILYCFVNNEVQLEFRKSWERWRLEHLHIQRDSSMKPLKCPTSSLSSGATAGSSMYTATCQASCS
# Test: qHTS of GLP-1 Receptor Inverse Agonists (Inhibition Mode); further: nearly all actives have a fitted effect of over 55% in size
# Conditions: HEK293 GLP-1R CRE-luciferase, luminescence, 24 h, GLP-1R form is constitutively active; series mostly up to 38.3 µM; activity change, negative = inhibition: at the top concentration
# Summary of the method: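 HEK293 cells stably co-expressing a cAMP-responsive luciferase reporter and constitutively active GLP-1R were seeded, incubated 12 h, then exposed to compounds for 24 h at 37 C. Luminescence was read 12 min after detection reagent; inverse agonists lower signal.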
# On the % scale 0 is the no-effect control and ±100 the full control effect; potency means the concentration at half of the fitted maximal effect.
SMILES,Potency,"activity change, negative = inhibition"
CCCCN1C(=O)C(CC(=O)NCc2cccs2)CC(C(=O)N2CCCCCC2)=C1C (configuration not stated),,32.5%
COc1ccccc1NC(=O)[C@H](COCc1ccccc1)NC(=O)OC(C)(C)C,10 µM (active),
CCNC(=O)CCc1nc(-c2ccc(C(C)(C)C)cc2)no1,7.94 µM (active),
CCCCN1C(=O)C(CC(=O)NCc2cccs2)CC(C(=O)N2CCOCC2)=C1C (configuration not stated),,10.4%
COCCNC(=S)N/N=C/c1c(C)[nH]c2ccccc12,,-22.1%
CC1CCc2noc(NC(=O)c3ccc([N+](=O)[O-])cc3)c2C1 (configuration not stated),,-25.2%
Cc1cccc(NS(=O)(=O)c2ccc(C)c(C(=O)NCC(c3ccccc3)N(C)C)c2)c1 (configuration not stated),3.98 µM (active),
COc1cc2c(cc1OC)C(Nc1ccc(S(N)(=O)=O)cc1)=NC(C)(C)C2,,120%
CCOC(=O)c1cnn2c(SC)ncnc12,,14.2%
COC(=O)NC1(C(F)(F)F)NC(=O)N(C2CCCCC2)C1=O (configuration not stated),,0.304%
CC(C)c1cc(C(=O)N(C)C2CCCN(Cc3ccccc3F)C2)n(C)n1 (configuration not stated),,-8.11%
Cc1cccc(NS(=O)(=O)c2ccc(C)c(C(N)=O)c2)c1,,8.25%
COc1ccccc1N1CCN(S(=O)(=O)CCNC(=O)COc2ccc(F)cc2)CC1,,-20.4%
CCCCc1nc2ccc(F)cc2cc1C,,29.3%
COc1ccccc1N(C)S(=O)(=O)c1ccc(C(=O)N2CCC(C(N)=O)CC2)cc1,,0.999%
Cc1ccc(N(Cc2ccc(C(=O)Nc3ccccc3C(=O)NCc3ccco3)cc2)S(C)(=O)=O)cc1C,,-2.72%
COc1ccc2[nH]c(=O)c(CN(Cc3cccnc3)S(=O)(=O)c3ccccc3F)cc2c1,5.01 µM (active),
Cc1ccc(C=O)c([B-](F)(F)F)c1,,-30.1%
OCc1ccc(OCCCOc2cccc3cccnc23)cc1,,25.8%
Cc1nnsc1C(=O)NCc1c(F)cccc1Cl,,3.98%
CCCNC(=O)C1(C)CCN(C(=O)c2cc(F)ccc2C)C1 (configuration not stated),,6.31%
Cc1[nH]c2ccccc2c1C(=O)C(C)Sc1nnc(C2CC2)o1 (configuration not stated),,-23.9%
Cc1cc(C)n2c(Nc3c(C)cccc3C)c(CCc3ccccc3)nc2n1,,-31.1%
COc1ccc(C(=O)ON=C2c3ccccc3-c3ccccc32)cc1OC,,21.9%
CSCCC(C(=O)NC(C)(C)C)n1c(-c2ccccc2)nc2ccccc21 (configuration not stated),,11%
O=C(Nc1ccc(OCCO)cc1)c1csc([C@H]2C[C@H](O)[C@@H](CO)O2)n1,,14.8%

SMILES,Potency,"activity change, negative = inhibition"
Cc1ccc(/C=C2\SC(=S)N(CCC(=O)Nc3ccc(O)cc3)C2=O)cc1,,-7.25%
Cc1ccccc1S(=O)(=O)NC(=O)C1(C)CCN1C(=O)C1(c2ccccc2)CCCC1 (configuration not stated),,-25.9%
Nc1nc2c(ncn2[C@@H]2O[C@H](CNCc3ccc(OCCCN4CCOCC4)cc3)[C@@H](O)[C@H]2O)c(=O)[nH]1,,19.5%
CCOC(=O)N1CCN(C(=O)COc2ccc(Cl)cc2C)CC1,,-2.5%
NCCCCC(C(=O)O)N(C(=O)OCc1ccccc1)C(=O)OCc1ccccc1 (configuration not stated),,28.4%
CCC1(CC)Cc2ccccc2-c2nc(CCl)[nH]c(=O)c21,,55.9%
COc1ccc(C(CNC(=O)c2cccc(S(=O)(=O)Nc3ccc(Br)cc3)c2)N(C)C)cc1 (configuration not stated),10 µM (active),
Cc1ccc(C(=O)N/C(=C/c2ccc(-c3cccc([N+](=O)[O-])c3)o2)C(=O)NCCCN(C)C)cc1,10 µM (active),
CCN(CC)P(=O)(Nc1ccc(SC(F)F)cc1)c1ccc(N(C)C)cc1NC(=O)c1ccco1 (configuration not stated),2.51 µM (active),
COc1ccc(S(=O)(=O)N2CCC(C(=O)NCCC(=O)Nc3ccccc3OC)CC2)cc1,,9.44%
CCCCNC(=O)c1ccc(-n2c(=S)[nH]c3ccccc3c2=O)cc1,,11.5% [at 7.66 µM]
COC(=O)C[C@@H]1C=C[C@@H](NS(=O)(=O)c2cccc(OC)c2)[C@@H](CO)O1,,19.5%
CCc1cc(C(=O)N(CC)CC(=O)Nc2c(F)cccc2F)sc1C,,-4.68%
O=C1[C@H]2[C@@H](c3ccc(C(F)(F)F)cc3)N[C@]3(CCCN(Cc4ccc(Br)cc4)C3=O)[C@H]2C(=O)N1Cc1ccccc1,2.82 µM (active),
Cc1ccc(F)cc1NC(=O)CSCc1c(C)noc1C,,-3.47%
O=C(Nc1cc(Br)ccc1F)c1nc[nH]c1C(=O)NCc1ccccc1,,-18.9%
O=C(C[C@H]1CC[C@@H](NC(=O)c2ccncc2)[C@@H](CO)O1)NCC1CC1,,19.3%
Cc1cccc(NS(=O)(=O)c2ccc(-c3cnc(C4CC4)o3)cc2)c1,0.891 µM (active),
Cc1ccc(-c2cn3cc(C)ccc3n2)cc1,,-14.4% [at 0.307 µM]
CCCn1c(C(O)c2cc(OC)ccc2OC)nc2ccccc21 (configuration not stated),,-19.7%
CCC1=Nc2cc(C(=O)NCC(C)c3ccccc3)ccc2Sc2ccc(C)cc21 (configuration not stated),5.01 µM (active),
Cc1noc(C)c1CSCC(=O)Nc1nc2ccc(Oc3ccccc3)cc2s1,7.94 µM (active),
COc1cccc(/C=C2\SC(=S)N(CCCC(=O)N3CCOCC3)C2=O)c1,,-18.9%
COc1ccccc1N1CCN(Cc2ccc(OC)c3ccccc23)CC1,,0.582%
O=C(O)c1cccc(NC(=S)N/N=C/c2c[nH]c3ccccc23)c1,,-14.5%
O=S1(=O)CC(N2CCSCC2)CN1Cc1cn(Cc2cccc(Cl)c2)nn1 (configuration not stated),,6.48%

SMILES,Potency,"activity change, negative = inhibition"
COc1ccc(-c2cc(NC=O)c3ncc(-c4ccccc4)n3c2)cc1OC,,-18.1%
COc1ccc(CN2C(=O)C(CC(=O)NCCN3CCOCC3)CC(C(=O)N(C(C)C)C(C)C)=C2C)cc1 (configuration not stated),,14.3%
CSc1ccc(CCNC(=O)CS(=O)(=O)Cc2nc(-c3ccccc3F)oc2C)cc1,,9.93%
CCOC(=O)C1C(C)C(C(C)(C)C)N(S(=O)(=O)c2ccc(C)cc2)C1c1ccccc1 (configuration not stated),,8.24%
Cc1nc(Nc2ccc3c(c2)OCCO3)c2nnn(Cc3ccccc3Cl)c2n1,3.55 µM (active),
Cc1ccc2nc(-c3ccccc3)c(CC3CCCCC3)n2c1,,-29.8%
CCN(CC)S(=O)(=O)c1ccc(-c2cn3ccc(C)cc3n2)cc1,,15.4%
OC(c1ccc(Cl)c(F)c1)c1ncc(-c2ccccc2Cl)[nH]1 (configuration not stated),,-21.2%
O=C1Nc2ccccc2-n2nnnc2C1N1CCN(c2cccc(C(F)(F)F)n2)CC1 (configuration not stated),,-22%
CN1OC[C@@H]2CN(C(=O)c3ccc(-c4ccccc4)cc3)[C@H](c3ccc(-c4cccc(F)c4)cc3)C[C@@H]21,,-7.58%
COc1ccccc1NC(=O)C(CC(=O)O)Cc1cc(C)cc(C)c1 (configuration not stated),,-6.79%
Cc1ccc(C2(c3ccc(C)cc3)NC(=O)N(Cc3c(C)noc3C)C2=O)cc1,10 µM (active),
O=C(O)c1cccc(N=NN2CCCCCC2)c1,3.55 µM (active),
CCc1noc(C)c1C(=O)Nc1nc2ccc(OC)cc2s1,,0.249%
CC(=O)c1nn(-c2ccccc2)c(=Nc2ccccc2)cc1C,,1.43%
CCOC(=O)C1CCCN(C(=O)c2ccc(N(C)C)cc2)CC1 (configuration not stated),,18.7%
Nc1ncnc2c1ncn2[C@@H]1O[C@H](C(=O)N2CCSC2)[C@@H](O)[C@H]1O,,0.629%
OCCN1CCN(c2nnc(-c3ccccc3)c3ccccc23)CC1,,-8.64%
CCOc1ccc(CCN2C(=O)C(=O)N([C@@H](Cc3ccc(O)cc3)CN3CCC[C@H]3CN3C(=O)C(=O)NC[C@@H]3CC(C)C)C[C@@H]2Cc2ccccc2)cc1,,3.91%
Cc1ccc(C(=O)OCC(=O)NC2CCCCCCC2)cc1C,,-20.1%
Cn1nccc1C(=O)N1CCCC(C(=O)c2ccc(Oc3ccccc3)cc2)C1 (configuration not stated),3.55 µM (active),
O=C(NCc1ccccc1)C1=C[C@@H](C2CCCCC2)C[C@@H](OCc2ccc(CO)cc2)O1,10 µM (active),
C=CCn1c2c(c3ccccc31)CCC2,,-1.11%
C/C(COc1ccccc1)=N\NC(=O)c1nnn(-c2nonc2N)c1-c1ccc(C)cc1,,29.9%
CSc1ccc(CCNC(=O)C2CCN(c3nnc(-n4cccc4)s3)CC2)cc1,,-22.2%
COC(=O)c1ccc(C(NC(=O)OCc2ccccc2)/C(F)=C/[C@@H](C)C(=O)O)cc1 (some centres not stated),,16.1%

SMILES,Potency,"activity change, negative = inhibition"
c1ccc2c(CCN3CCNC[C@H]3Cc3cccc4ccccc34)cccc2c1,,-11.6%
CO[C@@H]1CN(C)C(=O)c2cc(NC(=O)Nc3cc(F)ccc3F)ccc2OC[C@H](C)N(C(=O)c2ccccn2)C[C@@H]1C,,12.7%
COc1cccc(N2CCN(CC(=O)Nc3ccnn3C3CCCC3)CC2)c1,,-24.6%
CC(C)NC(=O)C1(C)CCCCN1Cc1cccc(C(F)(F)F)c1 (configuration not stated),,1.63%
O=S(=O)(Cc1ccc(Cl)cc1Cl)c1ccc(Cl)cc1,12.6 µM (active),
CN1CCN(C(=O)c2ccc(NC(=O)c3ccc(Br)o3)cc2)CC1,,22.9%
COc1ccc(S(=O)(=O)N(C)C)cc1NC(=O)COC(=O)c1n[nH]c2ccccc12,,26.5%
COc1ccc(C2=Nc3ccccc3NC(=O)C2N(C(=O)c2cc3ccccc3[nH]2)c2ccccc2)cc1 (configuration not stated),,-2.32%
Cc1ccc(NS(=O)(=O)c2ccc(C)c(NC(=O)COc3ccc4ccccc4c3)c2)c(C)c1,5.01 µM (active),
CC(C)OC(=O)CC(=O)CC(O)c1cccc([N+](=O)[O-])c1 (configuration not stated),,1.7%
CC(C)(C)c1ccc(CN2C(=O)c3ccccc3S2(=O)=O)cc1,10 µM (active),
CC(C)(C)c1nc2ccccc2c(=O)n1N1C(=O)c2ccccc2C1=O,10 µM (active),
O=C(NC(Nc1nc2ccc([N+](=O)[O-])cc2s1)(C(F)(F)F)C(F)(F)F)c1ccccc1,,-3.99%
COc1ccc(S(=O)(=O)NC(C)C)cc1C(=O)NC1CCCCC1,,5.65%
CC1(Oc2cccc(F)c2)CCN(Cc2ccccc2OC(F)F)C1 (configuration not stated),,-4.31%
Cc1ccc(C(=O)Nc2ccc(C(=O)O)cc2)cc1S(=O)(=O)Nc1ccccc1,,-7.85%
COc1ccc(C(O)C(O)(C(=O)OC(C)C)c2ccc(C)cc2)cc1 (configuration not stated),,1.49%
COc1cc2c(cc1OC)C(C(C)C)=NC(C)(C)C2,,41.3%
CCN(CC)C(=O)C1=C(C)N(Cc2ccc(F)cc2)C(=O)C(CC(=O)NC2CCCC2)C1 (configuration not stated),,1.9%
COc1cccc(Nc2nc3ccccc3c3nncn23)c1,,10.2%
Cc1cc(-c2ccccc2)n2nc(C)c(-c3ccccc3)c2n1,,-1.84%
CCCc1c(C)nc2scc(-c3ccc(Cl)cc3)n2c1=O,,-2.09%
Cc1c(C)n(Cc2ccc(Cl)cc2)c2ccc(C(=O)NCCCN3CCOCC3)cc12,1.12 µM (active),
CC(C)Nc1ncnc2c1ncn2[C@H]1CN(Cc2ccncc2)C[C@@H](CO)O1,,29.6%

# — PubChem BioAssay AID624417 (National Center for Advancing Translational Sciences (NCATS), 2012)
